High-throughput results deposited in PubChem by National Center for Advancing Translational Sciences (NCATS).
Most compounds without a hit are left out; they make up all but 4.6% or so of the library.
TRHR PAM – qHTS for Small Molecule Agonists and Allosteric Enhancers of Human TRH Receptor: Primary Screen for Enhancers. Thyrotropin-releasing hormone receptor (Homo sapiens), P34981. TRHR cells, fluo-8 calcium fluorescence, EC20 TRH enhancement. enhancement, % at 2 µM. hit rate 0.66% among 360,000. AID 493056, 2011; in the data active = enhancement above about 30%; note: 0% is about no effect
Target sequence (P34981 whole entry, looked up): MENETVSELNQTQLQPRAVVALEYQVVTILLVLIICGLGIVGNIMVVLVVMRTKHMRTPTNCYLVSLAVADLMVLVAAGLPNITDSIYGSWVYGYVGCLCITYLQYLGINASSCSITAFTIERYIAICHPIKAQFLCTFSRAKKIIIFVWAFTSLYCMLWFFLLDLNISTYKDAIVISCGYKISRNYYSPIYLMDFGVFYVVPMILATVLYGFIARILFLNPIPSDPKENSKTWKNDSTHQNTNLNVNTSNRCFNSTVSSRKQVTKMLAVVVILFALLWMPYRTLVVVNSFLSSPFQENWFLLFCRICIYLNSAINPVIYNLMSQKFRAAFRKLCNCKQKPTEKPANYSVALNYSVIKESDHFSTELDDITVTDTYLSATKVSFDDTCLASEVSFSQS
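Enhancer read-out: after compound pinning and an initial kinetic agonist-mode read, an EC20 of TRH (10 nM final) was injected and fluo-8 calcium signal (Ex 480/Em 530) followed at 1 s/cycle for 100 cycles in TRHR-expressing cells.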
D1 potentiator – Potentiators of Human D1 Dopamine Receptor: qHTS; HEK293 TREx D1 cells, calcium flux, dopamine EC20 potentiation; potentiation, % at 10 µM; hit rate 0.036% among 360,000; in the data active = potentiation above about 30%; note: 0% is about no effect
TRHR agonist – qHTS for Small Molecule Agonists and Allosteric Enhancers of Human TRH Receptor: Primary Screen for Agonists; Thyrotropin-releasing hormone receptor (Homo sapiens), P34981; hit rate 0.18% among 360,000; TRHR cells, calcium flux fluo-8, FDSS agonist mode; activation, % at 2 µM; note: 0% is about no effect
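TRHR-expressing cells, plated overnight in medium with 10% serum, were loaded with fluo-8 calcium dye at room temperature. After a 10 s baseline, library compound was pin-added and calcium release was recorded kinetically (ex 480/em 530) as agonist response.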
D1 antagonist – Antagonist of Human D 1 Dopamine Receptor: qHTS; D(1A) dopamine receptor (Homo sapiens), P21728; HEK293 TREx D1 cells, calcium flux, dopamine EC80; active compounds read low; activity change, negative = inhibition, % at 10 µM; hit rate 3.2% among 360,000; AID 504652, 2011; in the data active = activity change below about -30%; note: % is set by controls: 0 for no effect and ±100 for the full control effect
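Kinetic fluorescence of a calcium dye serves as the read-out. D1-expressing Hek293 Trex cells, induced overnight at 30 C, are exposed to compound for 180 s before an EC80 dopamine addition, then read 180 s further.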
D1 ag – Allosteric Agonists of the Human D1 Dopamine Receptor: qHTS; activation, % at 2 µM; HEK293 T-REx D1 cells, calcium flux, agonist mode; D(1A) dopamine receptor (Homo sapiens), P21728; hit rate 1% among 360,000; note: 0% is about no effect
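Inducible HEK293 T-REx D1 cells, force-coupled to calcium signalling, were plated at 4000 cells/well with tetracycline and held overnight at 30 C. After no-wash calcium dye loading, compound-evoked calcium rise over 180 s flagged agonists.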
* marks the source's active call; other numbers are inactive results. Cut-off read from the data, not from the text of the source, unless noted: active = activation above about 30%; inactive = the rest.

SMILES | TRHR PAM | D1 potentiator | TRHR agonist | D1 antagonist | D1 ag
CC(C)C(=O)OCCN=C1NS(=O)(=O)c2ccccc21 | 6.0 | -6.5 | 0.6 | -36.3* | 2.6
Cc1[nH]c2ccc(F)cc2c1CCN(Cc1cccnc1)C(=S)Nc1ccc(F)cc1 | -1.4 | -11.6 | -0.4 | -37.3* | 21.1
O=C(NCc1ccc(Cl)cc1)c1cccc(S(=O)(=O)N2CCCC2)c1 | 3.6 | -1.3 | -0.9 | -39.8* | -0.3
Cc1cc(C)c2c(C)c(C(=O)NCc3ccncc3)oc2c1 | -2.5 | -5.4 | -1.1 | -43.8* | -1.5
CC(NC(=O)COC(=O)c1cc(NS(=O)(=O)c2ccc(Cl)c([N+](=O)[O-])c2)ccc1O)C1CC2CCC1C2 (stereo unspecified) | -12.9 | -6.6 | 0.2 | -31.4* | 6.5
CCCNC(=S)NC1CC2CCCC(C1)N2Cc1ccc(F)cc1 (stereo unspecified) | 1.6 | -3.1 | 0.6 | -7.4 | 7.0
Cc1c(Cl)cccc1-n1ncc(C(=O)NC2CCCC2)c1C1CCN(C(=O)OC(C)(C)C)CC1 | -7.2 | 3.0 | -0.2 | -80.0* | 0.0
CC(=O)NNc1ncnc2c1cnn2-c1ccc(C)c(Cl)c1 | 31.4* | 2.0 | 0.6 | -10.2 | 6.8
CS(=O)(=O)c1ncc(Cl)c(C(=O)N2CCN(c3cccc(Cl)c3)CC2)n1 | 14.4 | 1.4 | -1.6 | -50.0* | 14.4
CCOc1ccccc1NC(=O)NC1CCCc2ccccc21 (stereo unspecified) | -3.1 | -1.9 | -0.7 | -32.7* | 0.4
Cc1cccc(Cn2c(COc3ccccc3)nc3ccccc32)c1 | 2.4 | -4.5 | -0.1 | 3.5 | 10.2
CC(=O)c1cccc(NC(=O)Nc2csc3c2CCCC3)c1 | -1.3 | -2.0 | 0.3 | -18.1 | 9.6
O=C(c1ccccc1)c1c2c(cc3sc4ccccc4[n+]13)-c1cccc3cccc-2c13 | 21.6 | -4.6 | 79.3* | -24.8 | 241.7*
Cc1cccc(NC(=O)C(c2ccccc2)N2Cc3ccccc3C2=O)c1C (stereo unspecified) | 3.2 | -0.3 | 1.7 | -12.2 | -2.0
CCOC(=O)Cc1csc(N/N=C/c2cccc([N+](=O)[O-])c2)n1 | 13.3 | -6.3 | -0.5 | -5.0 | -0.2
CCc1ccc(NC(=O)CSc2n[nH]c(C)c2[N+](=O)[O-])cc1 | 1.9 | -8.0 | 0.6 | -48.1* | 14.8
O=C(c1ccc(CS(=O)Cc2ccccc2Cl)o1)N1CCN(c2ccccn2)CC1 (stereo unspecified) | -4.3 | -4.8 | -0.1 | -2.7 | -1.1
Cc1cccc(-n2c(N)c(-c3nc4ccccc4n3C)c3nc4ccccc4nc32)c1 | 0.3 | 2.5 | 12.9 | 2.9 | 59.6*
CCOc1ccc(NC(=O)CSc2nc3c(oc4ccccc43)c(=O)n2CCOC)cc1 | -0.5 | -2.6 | -0.2 | -1.3 | 0.1
COCCCNc1nc2c(S(=O)(=O)c3ccccc3)nnn2c2ccc(Cl)cc12 | -5.1 | -3.8 | 0.2 | -16.0 | 0.9
COc1ccc(CNC(=O)CC2Sc3ccccc3NC2=O)cc1 (stereo unspecified) | -4.1 | -0.1 | 0.2 | -9.0 | 5.0
Cc1ccc(C)c(N2CCN(C(=O)C3CCC(CNS(=O)(=O)c4ccc(Br)s4)CC3)CC2)c1 (stereo unspecified) | 1.4 | -3.8 | 0.6 | -2.5 | 1.7
COc1ccc(-c2nc(SCC(=O)Nc3ccccc3)c(-c3ccc(F)cc3)[nH]2)cc1OC | 7.4 | -5.5 | 1.7 | -47.1* | -0.2
CC(=O)c1c(C)[nH]c(C(=O)N2CCc3ccccc3C2)c1C | 8.4 | -1.6 | -0.4 | 5.4 | 4.7
CCC(CC)C(=O)Nc1ccc(Sc2ccc([N+](=O)[O-])cc2)cc1 | 4.3 | -7.9 | 0.0 | -34.7* | 31.5*
COc1ccc(NC(=O)C2CC(c3c(F)cccc3Cl)=NO2)cc1 (stereo unspecified) | -1.8 | -2.8 | 0.0 | -15.5 | 4.7
